Laboratory results reported in PubChem BioAssay (EPA / NIEHS).
Activity calls are given as the source filed them. The calls were made as follows: active = hit-call score of the fitted dose curve at least 0.9, where 1 is the maximum; inactive = score below 0.9.

Legend:
[1] = read-out: TIMP metallopeptidase inhibitor 1 (TIMP1), TIMP1 (gene 7076); assay: BSK_hDFCGF_TIMP1: BioMAP Diversity Plus: hDFCGF Assay for TIMP metallopeptidase inhibitor 1 (TIMP1) Biomarker Activity (AID 2283062); conditions: primary human foreskin fibroblasts; actives raise or lower the signal
Outline: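 Human foreskin fibroblast primary cultures dosed for 24 h; secreted/surface TIMP-1 quantified by ELISA. Bidirectional curve fitting against DMSO baseline; cytotoxicity tracked in parallel cultures by SRB total-protein staining.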

[2] = read-out: Monokine induced gamma interferon (MIG), CXCL9 (gene 4283); assay: BSK_hDFCGF_MIG: BioMAP Diversity Plus: hDFCGF Assay for Monokine induced gamma interferon (MIG) Biomarker Activity (AID 2283063); conditions: primary human foreskin fibroblasts; actives raise or lower the signal
Outline: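 MIG/CXCL9 measured by ELISA 24 h after dosing primary human skin fibroblasts. Activity fitted in both directions against DMSO controls. Cytotoxicity was checked in parallel cultures by SRB staining read at 560 nm.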

[3] = read-out: Matrix Metallopeptidase 1 (MMP1), MMP1 (gene 4312); assay: BSK_hDFCGF_MMP1: BioMAP Diversity Plus: hDFCGF Assay for Matrix Metallopeptidase 1 (MMP1) Biomarker Activity (AID 2283064); conditions: primary human foreskin fibroblasts; actives raise or lower the signal
Outline: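 ELISA read-out of MMP1 from human foreskin fibroblasts (primary skin cells), 24 h post-dose. Gain or loss of signal was fitted bidirectionally versus DMSO negative control; cytotoxicity was checked by SRB in parallel cultures.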

[4] = read-out: Vascular cell adhesion molecule 1 (VCAM1), VCAM1 (gene 7412); assay: BSK_hDFCGF_VCAM1: BioMAP Diversity Plus: hDFCGF Assay for Vascular cell adhesion molecule 1 (VCAM1) Biomarker Activity (AID 2283065); conditions: primary human foreskin fibroblasts; actives raise or lower the signal;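 as to AC50: VCAM-1 protein level quantified by ELISA after 24 h chemical exposure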
Outline: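 Human foreskin fibroblast primary cells dosed with chemical, VCAM-1 measured by ELISA at 24 h. Bidirectional curve fitting relative to DMSO as negative control/baseline.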

[5] = read-out: Plasminogen activator inhibitor-1 (PAI1), SERPINE1 (gene 5054); assay: BSK_hDFCGF_PAI1: BioMAP Diversity Plus: hDFCGF Assay for Plasminogen activator inhibitor-1 (PAI1) Biomarker Activity (AID 2283066); conditions: primary human foreskin fibroblasts; actives raise or lower the signal
Outline: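 PAI-1 levels in human dermal foreskin fibroblasts were quantified by ELISA 24 h after dosing, with gain or loss analysed against DMSO. Overt cytotoxicity was checked by sulforhodamine B total-protein staining in parallel cultures.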

[6] = read-out: Intercellular Adhesion Molecule 1 (ICAM1), ICAM1 (gene 3383); assay: BSK_KF3CT_ICAM1: BioMAP Diversity Plus: KF3CT Assay for Intercellular Adhesion Molecule 1 (ICAM1) Biomarker Activity (AID 2283067); conditions: primary human keratinocytes with fibroblasts; actives raise or lower the signal
Outline: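 Human keratinocyte–foreskin fibroblast co-culture was treated for 24 h. Cell-surface ICAM-1 was quantified by ELISA, fitted bidirectionally relative to DMSO. Cytotoxicity was checked in parallel cultures by SRB total-protein staining.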

[7] = read-out: Interferon-gamma inducible Protein 10 (IP10), CXCL10 (gene 3627); assay: BSK_KF3CT_IP10: BioMAP Diversity Plus: KF3CT Assay for Interferon-gamma inducible Protein 10 (IP10) Biomarker Activity (AID 2283068); conditions: primary human keratinocytes with fibroblasts; actives raise or lower the signal
Outline: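 ELISA read-out of IP-10 after 24 h chemical dosing of human skin primary co-culture (keratinocytes, foreskin fibroblasts). Gain or loss of signal relative to DMSO, bidirectional curve fit.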

[8] = BSK_KF3CT_SRB: Viability Assessment in the BioMAP Diversity Plus: KF3CT Assay (AID 2283069); conditions: primary human keratinocytes with fibroblasts
Outline: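 SRB read-out at 560 nm (0.1% stain, TCA-fixed cells) gauges overt cytotoxicity in a human skin keratinocyte–fibroblast co-culture 24 h post-dosing. Signal change was fitted bidirectionally relative to DMSO control.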

[9] = read-out: Interleukin-1 alpha (IL1a), IL1A (gene 3552); assay: BSK_KF3CT_IL1a: BioMAP Diversity Plus: KF3CT Assay for Interleukin-1 alpha (IL1a) Biomarker Activity (AID 2283070); conditions: primary human keratinocytes with fibroblasts; actives raise or lower the signal
Outline: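 Primary skin co-culture (keratinocytes, foreskin fibroblasts), 24 h exposure; ELISA for IL-1a; bidirectional curve fit vs DMSO.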

[10] = read-out: TIMP metallopeptidase inhibitor 2 (TIMP2), TIMP2 (gene 7077); assay: BSK_KF3CT_TIMP2: BioMAP Diversity Plus: KF3CT Assay for TIMP metallopeptidase inhibitor 2 (TIMP2) Biomarker Activity (AID 2283071); conditions: primary human keratinocytes with fibroblasts; actives raise or lower the signal
Outline: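 TIMP-2 measured by ELISA at 24 h in human keratinocyte/fibroblast primary co-cultures exposed to chemicals. Both increases and decreases were fitted against DMSO. Parallel cultures were stained with SRB for total protein as an overt-cytotoxicity check.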

[11] = read-out: Transforming growth factor beta 1 (TGFb1), TGFB1 (gene 7040); assay: BSK_KF3CT_TGFb1: BioMAP Diversity Plus: KF3CT Assay for Transforming growth factor beta 1 (TGFb1) Biomarker Activity (AID 2283072); conditions: primary human keratinocytes with fibroblasts; actives raise or lower the signal
Outline: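 ELISA quantifies TGF-b1 at 24 h post-dose in a primary human skin co-culture of keratinocytes and fibroblasts, with gain or loss judged against DMSO. Parallel SRB total-protein staining flags overt cytotoxicity.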

[12] = read-out: C-C motif chemokine 2 (Homo sapiens) (UniProt P13500); assay: BSK_KF3CT_MCP1: BioMAP Diversity Plus: KF3CT Assay for Monocyte Chemoattractant Protein 1 (MCP1/CCL2) Biomarker Activity (AID 2283073); conditions: primary human keratinocytes with fibroblasts; actives raise or lower the signal
Outline: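 Human keratinocyte–foreskin fibroblast co-culture; MCP-1 measured by ELISA 24 h after dosing. Bidirectional fit vs DMSO; cytotoxicity tracked by SRB total protein in parallel cultures.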

[13] = read-out: Matrix Metallopeptidase 9 (MMP9), MMP9 (gene 4318); assay: BSK_KF3CT_MMP9: BioMAP Diversity Plus: KF3CT Assay for Matrix Metallopeptidase 9 (MMP9) Biomarker Activity (AID 2283074); conditions: primary human keratinocytes with fibroblasts; actives raise or lower the signal;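 as to AC50: MMP9 protein level quantified by ELISA in the co-culture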
Outline: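 ELISA read-out of MMP-9 at 24 h post-dosing in a co-culture of human skin keratinocytes and foreskin fibroblasts. Gain or loss of signal was fitted in both directions against DMSO.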

[14] = read-out: urokinase plasminogen activator (uPA), PLAU (gene 5328); assay: BSK_KF3CT_uPA: BioMAP Diversity Plus: KF3CT Assay for urokinase plasminogen activator (uPA) Biomarker Activity (AID 2283075); conditions: primary human keratinocytes with fibroblasts; actives raise or lower the signal
Outline: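 Skin co-culture (keratinocytes + foreskin fibroblasts), human primary; 24 h post-dose; uPA by ELISA; gain/loss fit vs DMSO baseline.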

[15] = read-out: CD40, CD40 (gene 958); assay: BSK_LPS_CD40: BioMAP Diversity Plus: LPS Assay for CD40 Biomarker Activity (AID 2283076); conditions: primary human HUVEC with PBMC; actives raise or lower the signal
Outline: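 HUVEC plus PBMC co-culture stimulated with LPS; CD40 quantified by ELISA 24 h after compound dosing. Fitting was bidirectional relative to DMSO. SRB staining of parallel cultures flagged overt cytotoxicity.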

[16] = read-out: E-selectin (Homo sapiens) (UniProt P16581); assay: BSK_LPS_Eselectin: BioMAP Diversity Plus: LPS Assay for Eselectin Biomarker Activity (AID 2283077); conditions: primary human HUVEC with PBMC; actives raise or lower the signal
Outline: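 Human umbilical vein endothelial cells co-cultured with PBMC under LPS stimulation; cell-surface E-selectin measured by ELISA 24 h after dosing. Change in either direction versus DMSO, with SRB total-protein staining in parallel cultures for cytotoxicity.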

[17] = read-out: Interleukin-8 (IL8), CXCL8 (gene 3576); assay: BSK_LPS_IL8: BioMAP Diversity Plus: LPS Assay for Interleukin-8 (IL8) Biomarker Activity (AID 2283078); conditions: primary human HUVEC with PBMC; actives raise or lower the signal
Outline: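 Human umbilical vein endothelial cells co-cultured with PBMC, LPS-stimulated, exposed to compound for 24 h. IL-8 quantified by ELISA; fitted in both directions against DMSO, with SRB total-protein staining of parallel cultures for cytotoxicity.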

[18] = BSK_LPS_SRB: Viability Assessment in the BioMAP Diversity Plus: LPS Assay (AID 2283079); conditions: primary human HUVEC with PBMC;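 also: total protein by sulforhodamine B absorbance as a cytotoxicity measure; measured one day after compound addition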
Outline: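 Co-culture of human umbilical vein endothelial cells and PBMC, read 24 h after dosing. Total protein by 0.1% SRB staining after 10% TCA fixation, absorbance at 560 nm; bidirectional fit against DMSO.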

[19] = read-out: Interleukin-1 alpha (IL1a), IL1A (gene 3552); assay: BSK_LPS_IL1a: BioMAP Diversity Plus: LPS Assay for Interleukin-1 alpha (IL1a) Biomarker Activity (AID 2283080); conditions: primary human HUVEC with PBMC; actives raise or lower the signal
Outline: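 Human umbilical vein endothelial cells co-cultured with PBMC and stimulated with LPS; IL-1a measured by ELISA 24 h after dosing. Bidirectional fitting against DMSO; cytotoxicity checked by SRB staining in parallel cultures.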

[20] = read-out: Monocyte Chemoattractant Protein-1 (MCP1), CCL2 (gene 6347); assay: BSK_LPS_MCP1: BioMAP Diversity Plus: LPS Assay for Monocyte Chemoattractant Protein-1 (MCP1) Biomarker Activity (AID 2283081); conditions: primary human HUVEC with PBMC; actives raise or lower the signal;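 as to AC50: secreted MCP-1 protein quantified by ELISA in culture supernatant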
Outline: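 Human umbilical vein endothelial cells co-cultured with PBMC, LPS-stimulated; secreted MCP-1 measured by ELISA 24 h after compound addition. Bidirectional curve fitting against DMSO baseline; SRB total-protein staining in parallel cultures for cytotoxicity.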

Measured: AC50

E-selectin (Homo sapiens), sequence (P16581 whole entry, looked up): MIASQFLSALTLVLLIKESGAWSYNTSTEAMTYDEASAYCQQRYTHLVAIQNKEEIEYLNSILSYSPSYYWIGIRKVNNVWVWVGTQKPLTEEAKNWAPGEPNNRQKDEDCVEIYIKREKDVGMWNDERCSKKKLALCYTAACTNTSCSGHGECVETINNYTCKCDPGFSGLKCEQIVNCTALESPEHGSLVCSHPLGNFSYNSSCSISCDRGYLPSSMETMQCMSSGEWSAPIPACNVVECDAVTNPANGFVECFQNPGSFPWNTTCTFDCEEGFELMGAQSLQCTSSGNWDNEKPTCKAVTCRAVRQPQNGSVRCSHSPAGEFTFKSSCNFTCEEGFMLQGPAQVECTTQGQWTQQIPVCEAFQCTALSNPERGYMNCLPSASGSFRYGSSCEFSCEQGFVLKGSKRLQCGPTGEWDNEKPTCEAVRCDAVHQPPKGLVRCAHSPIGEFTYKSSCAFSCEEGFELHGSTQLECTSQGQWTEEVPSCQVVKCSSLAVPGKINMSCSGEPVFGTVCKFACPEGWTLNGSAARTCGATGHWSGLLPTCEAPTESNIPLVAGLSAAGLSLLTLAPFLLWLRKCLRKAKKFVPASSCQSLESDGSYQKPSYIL

CCCCCCCCCCCC(=O)OC
inactive: all assays above

C=CCc1ccc(O)c(OC)c1
inactive: all assays above

COc1ccc2c(c1)c(CC(=O)O)c(C)n2C(=O)c1ccc(Cl)cc1
inactive: all assays above

CN[C@H]1CC[C@@H](c2ccc(Cl)c(Cl)c2)c2ccc(S(N)(=O)=O)cc21
active: [1] 31.4 µM | [2] 34.5 µM | [3] 32.2 µM | [4] 11.9 µM | [5] 23.9 µM | [6] 31.6 µM | [7] 28.3 µM | [8] 30.6 µM | [9] 29.1 µM | [10] 25.3 µM | [11] 19.9 µM | [12] 14.9 µM | [13] 20.9 µM | [14] 18.6 µM | [15] 20 µM | [16] 30.5 µM | [17] 20 µM | [18] 26.6 µM | [19] 24.1 µM | [20] 18.7 µM

CC1(C)CC(N=C=O)CC(C)(CN=C=O)C1 (stereo not given)
not listed: [2]
inactive: all other assays above

COCCOC[C@H](CC1(C(=O)NC2CCC(C(=O)O)CC2)CCCC1)C(=O)Oc1ccc2c(c1)CCC2 (stereo not given in full)
not listed: [2]
inactive: all other assays above

Cc1oc(-c2ccccc2)nc1CCOc1cccc2c1ccn2CCC(=O)O
inactive: all assays above

C[C@]12C=CC(=O)C=C1CC[C@@H]1[C@@H]2C(=O)C[C@@]2(C)[C@H]1CC[C@]2(O)C(=O)CO
not listed: [2]
inactive: all other assays above

CNC(=O)[C@H]1O[C@@H](n2cnc3c(NCc4cc(Cl)ccc4OCc4cc(C)no4)ncnc32)[C@H](O)[C@@H]1N
inactive: all assays above

CCCCCCCCCCCCCCCCCC(=O)O
active: [18] 20 µM | [19] 20 µM
not listed: [2]
inactive: all other assays above

CCOC(=O)C(C)(C)Oc1ccc(Cl)cc1
inactive: all assays above

Cc1cccc([N+](=O)[O-])c1C
not listed: [2]
inactive: all other assays above

COc1cc(-c2nc(NC(=O)c3cc4cc(C)cc(C)c4n3CC(=O)O)sc2CCC2CCCCC2)c(OC)cc1Cl
active: [1] 0.48 µM | [2] 1.62 µM | [3] 0.471 µM | [4] 0.317 µM | [5] 0.442 µM | [6] 3.23 µM | [7] 1.55 µM | [8] 1.64 µM | [9] 4.26 µM | [10] 1.54 µM | [11] 1.68 µM | [12] 1.38 µM | [13] 1.68 µM | [14] 1.89 µM | [15] 3.16 µM | [16] 8.51 µM | [17] 12.2 µM | [18] 4.61 µM | [19] 4.69 µM | [20] 3.25 µM
